Compounds with a hit are over-represented: about 19% of the library has one in this group of screens.
TDP1 cell noCPT – qHTS for Inhibitors of human tyrosyl-DNA phosphodiesterase 1 (TDP1): qHTS in cells in absence of CPT; hit rate 15% among 420,000; DT40 Tdp1-/- hTDP1 cells, no CPT, ATP luminescence, 48 h; Potency, µM (top dose mostly 46.2 µM), for inactives: at the top dose activity change, negative = growth inhibition, most hits filed as inhibitors; further: nearly all actives have a fitted effect of over 55% in size
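Growth kinetics read by CellTiter-Glo luminescence after ≥48 hr at 37 °C. Cells: DT40 Tdp1-/- stably carrying human TDP1, 400 per well, compound exposure in the absence of CPT (DMSO vehicle).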
RORgamma inh – blocks mouse ROR gamma transcriptional activity; Drosophila S2 Gal4-RORgamma UAS-luciferase reporter, 20 h; Potency, µM (highest dose often 53.6 µM), for the others: at the top dose activity change, negative = inhibition, actives largely listed as inhibitors; hit rate 5.4% among 310,000; AID 2551; further: nearly all actives have a fitted effect of over 60% in size
Target sequence (P51450 whole entry, looked up, the tested form may be a part): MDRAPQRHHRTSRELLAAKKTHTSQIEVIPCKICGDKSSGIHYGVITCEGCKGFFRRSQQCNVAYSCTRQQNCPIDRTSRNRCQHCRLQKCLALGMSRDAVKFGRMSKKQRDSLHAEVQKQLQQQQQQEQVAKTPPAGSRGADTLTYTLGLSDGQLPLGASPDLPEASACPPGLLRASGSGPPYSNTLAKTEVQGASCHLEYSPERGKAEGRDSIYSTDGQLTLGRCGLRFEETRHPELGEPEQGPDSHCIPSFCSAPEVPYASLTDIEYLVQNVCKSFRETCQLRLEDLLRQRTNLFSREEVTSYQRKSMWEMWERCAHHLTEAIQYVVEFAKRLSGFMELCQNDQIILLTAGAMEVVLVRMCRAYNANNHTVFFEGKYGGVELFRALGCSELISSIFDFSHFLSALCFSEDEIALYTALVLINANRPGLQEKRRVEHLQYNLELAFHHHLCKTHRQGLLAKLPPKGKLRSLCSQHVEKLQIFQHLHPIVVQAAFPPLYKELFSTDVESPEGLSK
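A Gal4/UAS one-hybrid system in insect cells: metallothionein-promoter Gal4–ROR gamma fusion plus Photinus luciferase reporter. Copper sulfate 700 uM final, 20 hr ambient incubation, luminescent detection after 10 min with reagent.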
TDP1 cell CPT – growth inhibition of DT40 Tdp1-/-;hTDP1 cells with camptothecin (screen for TDP1 inhibitors); Potency, µM (top dose mostly 46.2 µM), inactives show top-dose activity change, negative = growth inhibition, actives largely listed as inhibitors; chicken DT40 Tdp1-/-;hTDP1 cells + 20 nM CPT, ATP luminescence, 48 h; AID 686979; hit rate 12% among 420,000; further: nearly all actives have a fitted effect of over 55% in size
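Cell growth measured by CellTiter-Glo luminescence after a minimum 48 h, 37 C compound exposure with 20 nM CPT in Tdp1-knockout DT40 cells stably expressing hTDP1, seeded 400/well; qHTS titration format.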
TDP1 block – inhibitors of human tyrosyl-DNA phosphodiesterase TDP1; Q9NUW8; recombinant TDP1, AlphaScreen DNA substrate cleavage; Potency, µM (highest dose often 130 µM), for the others: at the top dose activity change, negative = inhibition, hits mostly inhibitors; hit rate 0.28% among 350,000; further: nearly all actives have a fitted effect of over 40% in size
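Recombinant human Tdp1 (E. coli-expressed, 1 nM final) preincubated with compounds 15 min at room temperature, then 5'-biotin/3'-phosphotyrosine-FITC DNA substrate (15 nM final) added for 5 min. AlphaScreen beads (10 ug/ml final) added 10 min; cleavage lowers signal.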
Gal4-VP16 FLuc – Gal4-VP16 reporter inhibition counter-screen; Drosophila S2 Gal4-VP16 UAS-luciferase, luminescence, 20 h; Potency, µM (series often up to 53.6 µM), for inactives: at the highest dose activity, negative = inhibition, usual class: inhibitors; hit rate 3.5% among 310,000; AID 2546;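 further: Gal4-VP16 expression switched on by copper sulfate through the metallothionein promoter; nearly all actives have a fitted effect of over 50% in size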
* = called active by the depositor; ? = inconclusive; / = no result given; [ ] = remark or other dose. The call rests on the fitted dose curve; in most records, active means well fitted curve in the direction sought with a large enough effect; inconclusive means small, poorly fitted or top-dose-only effect, or another doubt; inactive means no such curve, though single readings can be large; an effect the other way counts as inactive or inconclusive. On the % scale 0 is the no-effect control and ±100 the full control effect; potency means the concentration at half of the fitted maximal effect.

SMILES	TDP1 cell noCPT	RORgamma inh	TDP1 cell CPT	TDP1 block	Gal4-VP16 FLuc
CCC12CN3CC(CC)(CN(C1)C3c1ccccn1)C2=O (centres undefined)	-22%	/	2%	5%	/
O=C(c1ccco1)C12CN3CN(CN(C3)C1)C2	-14%	?	?	3%[56.1 µM]	1%
Nc1c(C(=O)NCCN2CCOCC2)c2nc3ccccc3nc2n1Cc1ccco1	15µM*	0%	?	/	0%
COC1=C[C@H]2C3=C([C@H]2C1=O)[C@H](NC(C)=O)CCc1cc(OC)c(OC)c(OC)c13	/	6%[16.9 µM]	/	7%[56.1 µM]	14%[17 µM]
O=[N+]([O-])c1ccc(NCCCN2CCOCC2)c2ncccc12	-3%	-2%	9%	5%	0%
CCOC(=O)c1ccc(NC(=O)c2nc[nH]c2C(=O)NCCNC(=O)c2[nH]cnc2C(=O)Nc2ccc(C(=O)OCC)cc2)cc1	3.7µM*	/	2.9µM*	1%	/
O=C1/C(=C/c2ccc(F)cc2)Oc2cc(OC(=O)N3CCOCC3)ccc21	?	20%	-24%	0%	?
CC[C@@]1(O)CC(O)c2c(cc3c(c2O)C(=O)c2c(O)ccc(O)c2C3=O)C1C(=O)OC (some centres undefined)	-16%	?	-20%	8%[56.1 µM]	20%
CCc1ccc(-c2nc(CSCC(=O)N3CCN(c4ccc(F)cc4)CC3)c(C)o2)cc1	?	/	21µM*	3%	/
COC(=O)C1(O)CC2OC1(C)n1c3ccccc3c3c4c(c5c6ccccc6n2c5c31)C(=O)NC4 (centres undefined)	/	-20%[10 µM]	/	7%[21 µM]	?
C[C@]12CC[C@@H](O)CC1=CC(=O)C1C2CC[C@]2(C)C(=O)[C@H](O)CC12 (some centres undefined)	-15%	/	-8%	/	/
C=CCN1Cc2ccccc2-n2nncc2C1	4%	/	6%	/	/
CCCBr	/	4%	/	7%	-1%
O=c1[nH]c(O)c(Cc2ccc3c(c2)OCO3)c(=O)[nH]1	0%	10%	7%	4%	-7%
CCC(=NCc1cccnc1)c1c(O)n(-c2ccc(Cl)cc2)c(=O)[nH]c1=O	-9%	1%	0%	-1%	-2%
CC(=O)c1cn(CCCOc2ccccc2)c2ccccc12	16µM*	?	?	-2%	6.3µM*
COc1nc2ccccc2nc1N1CC1	1.6µM*	/	0.92µM*	/	/
COc1cccc(-n2c(/C=C/c3ccccc3O)nc3ccccc3c2=O)c1	26µM*	/	?	-1%[12.3 µM]	/
CCCCN=C[C@]12CCC(O)CC1(O)CCC1[C@@H]2CC[C@]2(C)[C@H](C3C=CC(=O)O3)CCC12O (some centres undefined)	16µM*	-6%	?	/	-3%
CCCC(CCC)C(=O)OC[N+](C)(C)CCOC(=O)C(O)(c1ccccc1)C1CCCC1 (centres undefined)	12µM*	-1%	?	-10%	9%
CNS(=O)(=O)c1ccc(-c2ccc(C=C3C(=O)NC(=O)NC3=O)o2)cc1	-21%	-5%	-6%	/	-14%
Cc1ccccc1-c1ccc2c(c1)C1c3c(-c4ccccc4)nnn3-c3ccccc3C(=O)N1CC2 (centres undefined)	29µM*	/	21µM*	/	/
O=C1OCCC1C(=O)c1ccccc1 (centres undefined)	-13%	/	-5%	/	/
Cc1ccc(OCC(=O)N2CCCC(N3CCN(c4ccc(F)cc4)CC3)C2)cc1 (centres undefined)	?	23%	?	5%	5%
CC12CCC3C(CCC4(O)CC(O)CCC34C=O)C1(O)CCC2C1=CC(=O)OC1 (centres undefined)	7.3µM*	/	10µM*	/	/
SMILES	TDP1 cell noCPT	RORgamma inh	TDP1 cell CPT	TDP1 block	Gal4-VP16 FLuc
Cc1cc(C)nc(/N=C(\N)c2c(O)[nH]c(=O)[nH]c2=O)n1	3%	10%	0%	-3%	1%[0.365 µM]
CN1c2ccc([N+](=O)[O-])cc2CC2(C(=O)NC(=O)N(c3ccccc3)C2=O)C1c1ccccc1 (centres undefined)	18µM*	3%	13µM*	1%	-5%
N#Cc1cccc(NC(=O)N2CCCC3(CCN(C(=O)Oc4ccccc4)CC3)C2)c1	-12%	-16%	1%	/	6%
O=C(CSc1ccc(-c2ccco2)nn1)Nc1ccccc1	?	40%	-3%	3%	-15%
N#Cc1cc2c(nc1SCC(=O)Nc1cccc(C(F)(F)F)c1)C1CCN2CC1	/	/	/	5%	/
Cc1nc2ccccc2c(=O)n1-c1ccncc1	3%	0%	5%	8%	9%
COC(=O)C1=C(N)Oc2cc(C)oc(=O)c2C12C(=O)Nc1ccccc12 (centres undefined)	16µM*	10%	?	3%	3%
S=C1CN=C(c2ccccc2Cl)c2cc(Cl)ccc2N1	8%	7.9µM*	-3%	5%	7.1µM*
CCOC(=O)[C@]12Cc3cc(Cl)ccc3[C@H]1N(C1CCCCC1)C(=O)c1ccccc12	2.3µM*	/	2.3µM*	/	/
O=C(Nc1ccccc1)N(Cc1ccc2c(c1)OCO2)C1CCN(Cc2ccccc2)CC1	15µM*	/	?	9%	/
O=C(NC1CCCCC1)[C@@H]1CC=C[C@@H]2CCN(Cc3ccccc3)C(=O)[C@@H]21	?	/	-18%	/	/
CN(C)c1ccc(P(=O)(OC2CCCCC2)C(Nc2ccccc2)c2cccnc2)cc1 (centres undefined)	21µM*	23%	?	5%	2%
O=c1[nH]c(=O)n(Cc2ccccc2Cl)c(O)c1C=Nc1ccc(F)cc1	-6%	18%	8%	1%	-11%
Oc1ccc(CCNCc2cc3c(cc2Br)OCO3)cc1	29µM*	/	?	/	/
CN1CCc2cc(O)cc3c2[C@H]1Cc1ccc(O)c(O)c1-3	2.6µM*	/	1.6µM*	/	/
CC12CN3CC(c4ccccc4)(CN(C1)C31CCCCC1)C2=O	1%	5%	14%	5%	6%
O=[N+]([O-])c1ccc(N2CCCC2)cc1N/N=C1\CN2CCC1CC2	21µM*	22%	?	5%	-19%
O=[N+]([O-])c1ccc(-c2[se]c3ccccc3c2I)cc1	/	41%	/	22%	6%
Cc1nn(Cc2ccccc2)c(Cl)c1C(=O)OCC(=O)Nc1cccc2ccccc12	?	-8%	-30%	5%	1%
COc1c(OP2(=S)OCC(C)(C)CO2)cnn(C2CCCCC2)c1=O	21µM*	/	23µM*	/	/
O=C(c1ccc(Cl)cc1)C1CCCN(Cc2cccc3cnccc23)C1 (centres undefined)	6.5µM*	?	21µM*	0%	35µM*

Source: PubChem (National Center for Advancing Translational Sciences (NCATS))
